This is an account of results in PubChem BioAssay (Tox21).

Assay [1] in a line: qHTS assay to identify small molecule antagonists of the vitamin D receptor (VDR) signaling pathway - cell viability counter screen (AID 743225). Further: nearly all actives have a fitted effect of over 50% in size. The gist of the method: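 Cytotoxicity toward the VDR-bla HEK 293T line was scored by ATP-based CellTiter-Glo luminescence, read in the wells already used for the beta-lactamase readout after 16 h compound treatment under 3 nM 1-alpha,25-dihydroxyvitamin D3 stimulation.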

Assay [2] is described as follows: qHTS assay to identify small molecule agonists of the NFkB signaling pathway - cell viability counter screen (AID 1159515; calls by dose curve; further: series mostly up to about 61 µM; nearly all actives have a fitted effect of over 55% in size). The gist of the method: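 Luminescence from CellTiter-Glo (30 min, room temperature) gives viability, measured in the same wells as the beta-lactamase reporter read. Cells were NFkB-bla ME-180, 2,000 per well, treated 5 hr with compounds.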

A short description of assay [3]: qHTS assay to identify small molecule agonists of the endoplasmic reticulum stress response signaling pathway (AID 1159516; active means well fitted activation curve with a large enough effect in the signal ratio in the repeat runs, not every such curve was filed as active; the % refers to the signal ratio). The gist of the method: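 Read-out is beta-lactamase cleavage of a FRET substrate (405 nm excitation; 460 and 530 nm emissions) in ESRE-bla HeLa cells after a 5 hr compound exposure at 37 C. Substrate incubation ran 2 hr at room temperature.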
In general terms: In qHTS, concentration-response curves come from the screen itself.

Assay [4] can be described thus: qHTS assay to identify small molecule agonists of the endoplasmic reticulum stress response signaling pathway - cell viability counter screen (AID 1159517; calls by dose curve;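 further: HeLa cells carrying an ER stress response element beta-lactamase reporter; series mostly up to about 61 µM; nearly all actives have a fitted effect of over 50% in size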). The gist of the method:
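Counter-screen wells were identical to the reporter wells. Cells were plated at 1,500 per well and dosed for 5 hr, then read for luminescence 30 min after CellTiter-Glo addition.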

A short description of assay [5]: qHTS assay to identify small molecule antagonists of the retinoid-related orphan receptor gamma (ROR-gamma) signaling pathway - cell viability counter screen (AID 1159520). Further: nearly all actives have a fitted effect of over 50% in size. The gist of the method: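 Tet-on ROR gamma CHO cells were given compounds for 2 hr, then doxycycline hyclate at 1 uM final, and incubated 16 hr at 37 C. Viability was measured as ATP content by CellTiter-Glo luminescence.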

Assay [6] concerns the target Nuclear receptor ROR-gamma (Homo sapiens) (UniProt P51449). Briefly: qHTS assay to identify small molecule antagonists of the retinoid-related orphan receptor gamma (ROR-gamma) signaling pathway (AID 1159521;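 further: CHO cells with doxycycline inducible ROR-gamma driving an RORE luciferase reporter; top concentration of the series differs between compounds; nearly all actives have a fitted effect of over 50% in size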). The method, boiled down: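 Readout: ONE-Glo luciferase luminescence, 30 min at room temperature. System: Tet-on RORγ CHO, RORE-LUC. Sequence: compound 2 h, doxycycline 1 uM final, 16 h at 37 C.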

A short description of assay [7]: qHTS assay to identify small molecule agonists of the AP-1 signaling pathway - cell viability counter screen (AID 1159525; calls by dose curve; further: nearly all actives have a fitted effect of over 55% in size). The method, boiled down: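 AP-1-bla ME-180 cells in Opti-MEM with 0.5% dialyzed FBS, compound exposure 5 h at 37 C in 15-point titration. Viability read in the same wells as ATP content by CellTiter-Glo luminescence, normalised to tetra-n-octylammonium bromide and DMSO controls.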

Assay [8] in a line: qHTS assay to identify small molecule agonists of the AP-1 signaling pathway (AID 1159526; calls by dose curve).
In assay [9] the target is Retinoic acid receptor RXR-alpha (Homo sapiens) (UniProt P19793). Briefly: qHTS assay to identify small molecule agonists of the RXR signaling pathway (AID 1159527; calls by dose curve; further: nearly all actives have a fitted effect of over 35% in size; further: potency means the concentration at half of the fitted maximal effect). The gist of the method: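 Reporter activation is measured as beta-lactamase activity via FRET substrate cleavage (emission 460/530 nm) in HEK 293T cells expressing an RXR-alpha-driven bla construct, following 16 hr compound exposure at 37 C.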

Assay [10] is described as follows: qHTS assay to identify small molecule agonists of the RXR signaling pathway - cell viability counter screen (AID 1159529). The method, boiled down:
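Tox21 10K compounds were tested for cytotoxicity against GeneBLAzer RXR-alpha HEK 293T cells grown in 2% charcoal-stripped FBS. Exposure lasted 16 hr at 37 C, 5% CO2; viability read by CellTiter-Glo luminescence.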

Assay [11] can be described thus: qHTS assay to identify small molecule antagonists of the retinoid acid receptor (RAR) signaling pathway - cell viability counter screen (AID 1159551). Further: nearly all actives have a fitted effect of over 35% in size. The method, boiled down:
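Luminescent ATP quantitation (CellTiter-Glo) gave cell viability in C3RL4 cells exposed to test chemicals for 6 h at 37 C alongside 1 uM final retinol.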

A short description of assay [12]: qHTS assay to identify small molecule agonists of the retinoic acid receptor (RAR) signaling pathway (AID 1159553). The method, boiled down: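 Luminescence from a RARE-driven luciferase reporter in C3RL4 cells served as the read-out, measured after 30 min with detection reagent at room temperature. Compounds in DMSO were applied for 6 hr at 37 C following overnight seeding.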

Assay [13] can be described thus: qHTS assay to identify small molecule antagonists of the estrogen related receptor (ERR) signaling pathway from Tox21 library - cell viability counter screen (AID 1224834). Further: nearly all actives have a fitted effect of over 30% in size. The method, boiled down:
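Fluorescence from CellTiter-Fluor gives the viability read-out, taken 30 min after reagent addition. Before that, ERR cells seeded 6 h earlier were incubated with compounds for 17.5 h at 37 C.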

The target in assay [14] is Luciferin 4-monooxygenase (Photinus pyralis) (UniProt P08659). Briefly: qHTS assay to identify small molecule inhibitors of firefly luciferase (AID 1224835). Further: series mostly up to about 120 µM; nearly all actives have a fitted effect of over 25% in size. The gist of the method:
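Biochemical qHTS: compounds run as interplate titrations against purified firefly enzyme, with D-luciferin and ATP each at its KM concentration. Light output recorded by CCD imaging.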

The nature of assay [15]: qHTS assay to identify small molecule antagonists of the constitutive androstane receptor (CAR) signaling pathway - cell viability counter screen (AID 1224837). Further: series mostly up to about 92 µM; nearly all actives have a fitted effect of over 45% in size. The method, boiled down:
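HepG2-CYP2B6-hCAR cells, 2500/well, 4 hr pre-incubation; compound titration, 15 conc.; CITCO 50 nM final; 23 hr, 37 C/5% CO2; CellTiter-Fluor, fluorescence intensity.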

Assay [16] is described as follows: qHTS assay to identify small molecule antagonists of the estrogen related receptor signaling pathway with the pleiotropic PPARgamma coactivator (PGC) from Tox21 10K library - cell viability counter screen (AID 1224840; active means well fitted cell-killing curve with a large enough effect in the repeat runs, not every such curve was filed as active; further: nearly all actives have a fitted effect of over 40% in size). The gist of the method:
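PGC/ERR cells, 2,000/well; 6 h pre-incubation 37 C/5% CO2; cpd in DMSO via pin tool; 17.5 h 37 C; CellTiter-Fluor, 30 min; fluorescence.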

Assay [17] has as its target Nuclear receptor subfamily 1 group I member 3 (Homo sapiens) (UniProt Q14994). Briefly: qHTS assay to identify small molecule antagonists of the constitutive androstane receptor (CAR) signaling pathway (AID 1224838).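 Further: HepG2 cells stably expressing hCAR with CYP2B6 luciferase reporter stimulated by CITCO; nearly all actives have a fitted effect of over 40% in size.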 The method, boiled down:
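HepG2-CYP2B6-hCAR cells; 4 h pre-incubation; cpd (15 conc) + CITCO 50 nM final; 24 h, 37 C/5% CO2; ONE-Glo, luminescence.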

Assay [18] is described as follows: qHTS assay to identify small molecule agonists of the constitutive androstane receptor (CAR) signaling pathway - cell viability counter screen (AID 1224836). Further: series mostly up to about 92 µM; nearly all actives have a fitted effect of over 45% in size. The gist of the method:
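Fluorescence from CellTiter-Fluor indicates live cells after 23 h exposure. The human hepatoma line expresses hCAR and a CYP2B6-2.2kb reporter. Incubation medium contains 0.75 uM PK11195 (final).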

The target in assay [19] is Nuclear receptor subfamily 1 group I member 3 (Homo sapiens) (UniProt Q14994). Briefly: qHTS assay to identify small molecule agonists of the constitutive androstane receptor (CAR) signaling pathway (AID 1224839).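 Further: HepG2 cells stably carrying human CAR and a CYP2B6 luciferase reporter; series mostly up to about 92 µM; nearly all actives have a fitted effect of over 15% in size.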 The method, boiled down: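 Stable hCAR/CYP2B6-2.2kb HepG2 line in DMEM with 10% FBS; compounds (15 concentrations) and 0.75 uM PK11195 final, 24 h at 37 C/5% CO2, then ONE-Glo luminescence after 30 min.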

Assay [20] is described as follows: qHTS assay to identify small molecule antagonists of the retinoic acid receptor (RAR) signaling pathway (AID 1159552; further: nearly all actives have a fitted effect of over 50% in size). The method, boiled down:
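Overnight-plated C3RL4 reporter cells get compound, then retinol to 1 uM final; plates sit 6 hr at 37 C, 5% CO2. A luciferase reagent is added and light output recorded after 30 min at room temperature.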

Records with an inconclusive call do not appear. A number with no mark means an inactive call. Active and inactive are the calls of the source. Unless noted, the call rests on the fitted dose curve; in most records, active means well fitted curve in the direction sought with a large enough effect in the repeat runs; inconclusive means weak or mixed curves; inactive means no such curve, though single readings can be large; an effect the other way counts as inactive or inconclusive.

Chain of Retinoic acid receptor RXR-alpha (Homo sapiens) (P19793 whole entry, looked up): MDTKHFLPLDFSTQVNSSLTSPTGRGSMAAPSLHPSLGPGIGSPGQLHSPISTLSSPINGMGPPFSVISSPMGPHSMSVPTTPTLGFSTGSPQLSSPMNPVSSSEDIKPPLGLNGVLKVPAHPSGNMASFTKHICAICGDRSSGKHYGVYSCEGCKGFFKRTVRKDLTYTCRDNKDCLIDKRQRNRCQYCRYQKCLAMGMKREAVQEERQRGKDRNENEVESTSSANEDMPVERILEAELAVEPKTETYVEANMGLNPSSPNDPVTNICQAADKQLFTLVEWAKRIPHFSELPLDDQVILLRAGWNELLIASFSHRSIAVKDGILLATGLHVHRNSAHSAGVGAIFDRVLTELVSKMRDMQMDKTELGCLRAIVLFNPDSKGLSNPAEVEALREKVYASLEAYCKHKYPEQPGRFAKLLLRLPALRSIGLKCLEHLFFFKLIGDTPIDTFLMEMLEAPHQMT
Chain of Luciferin 4-monooxygenase (Photinus pyralis) (P08659 whole entry, looked up): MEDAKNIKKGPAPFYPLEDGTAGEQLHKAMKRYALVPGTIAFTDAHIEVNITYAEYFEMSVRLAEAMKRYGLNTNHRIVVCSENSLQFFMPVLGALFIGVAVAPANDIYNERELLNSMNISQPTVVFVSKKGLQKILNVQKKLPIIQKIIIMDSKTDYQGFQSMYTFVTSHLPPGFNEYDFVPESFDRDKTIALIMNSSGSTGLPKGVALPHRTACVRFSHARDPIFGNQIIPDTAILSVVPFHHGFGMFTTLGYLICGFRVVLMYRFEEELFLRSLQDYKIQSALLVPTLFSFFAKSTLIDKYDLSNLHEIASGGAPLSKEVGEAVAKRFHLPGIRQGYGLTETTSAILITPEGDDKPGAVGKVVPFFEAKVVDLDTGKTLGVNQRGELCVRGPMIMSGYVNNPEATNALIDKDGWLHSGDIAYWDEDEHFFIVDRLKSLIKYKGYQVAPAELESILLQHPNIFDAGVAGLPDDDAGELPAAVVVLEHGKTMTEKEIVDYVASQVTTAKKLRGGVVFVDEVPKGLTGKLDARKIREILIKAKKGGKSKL
Chain of Nuclear receptor subfamily 1 group I member 3 (Homo sapiens) (Q14994 whole entry, looked up): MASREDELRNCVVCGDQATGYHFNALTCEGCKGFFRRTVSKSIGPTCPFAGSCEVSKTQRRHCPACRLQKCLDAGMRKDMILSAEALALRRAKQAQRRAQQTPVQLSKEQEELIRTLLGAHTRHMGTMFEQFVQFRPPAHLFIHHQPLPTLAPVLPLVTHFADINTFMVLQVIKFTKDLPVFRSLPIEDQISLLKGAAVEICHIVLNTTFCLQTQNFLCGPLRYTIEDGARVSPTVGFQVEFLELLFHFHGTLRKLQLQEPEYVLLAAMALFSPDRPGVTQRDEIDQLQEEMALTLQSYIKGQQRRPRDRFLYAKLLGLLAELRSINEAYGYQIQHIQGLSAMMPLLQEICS

Consider `C=CCn1cc[n+](C)c1`, for which the outcome in [1], in [2], in assay [4], in assay [5], in [6] and in [7] was inactive. Also, the call in assay [11], in assay [13], in assay [15] and in assay [16] was inactive. Moreover, the Potency entry in assay [3], in assay [8], in assay [9], in assay [10], in assay [12] and in [14] was “inactive” each time.
Take `CNC(C)=O`: the result in [2], in assay [4], in assay [5], in assay [6], in assay [7] and in assay [11] was inactive. The result in assay [13], in [15], in [17] and in [16] was inactive. Further, the Potency result in [3], in [8], in assay [9], in assay [10], in assay [12] and in assay [14] was “inactive” throughout.
For `CCCc1ccc(O)c(OC)c1`, the outcome in assay [2], in assay [4], in assay [5], in assay [6], in assay [7] and in assay [11] was inactive. Also, the outcome in assay [13], in [18], in assay [15], in assay [17] and in assay [16] was inactive. In addition, the Potency result in [3], in assay [8], in assay [9], in [10], in assay [12] and in [14] was “inactive” in each case.
For `CCN(CC)CC(=O)Oc1ccc(NC(C)=O)cc1`, the result in assay [1], in assay [2], in assay [4], in assay [5], in assay [6] and in [7] was inactive. In addition, the outcome in [11], in assay [13], in assay [18], in assay [15] and in assay [16] was inactive. In addition, the Potency result in assay [3], in [8], in [9], in assay [10], in assay [14] and in [19] was “inactive” each time.
As for `O=S(=O)(O)c1ccc(Cl)cc1`, the call in [2], in assay [4], in [5], in [6], in assay [7] and in [11] was inactive. Also, the compound was called inactive in assay [18], in [15], in assay [17] and in assay [16]. The Potency result in [3], in assay [8], in assay [9], in assay [10], in assay [12] and in assay [14] was “inactive” throughout. Besides, the Potency entry in assay [19] was “inactive”.
Turning to `O=P(O)(O)C(O)(Cc1cccnc1)P(=O)(O)O`, the compound was called inactive in assay [2], in assay [4], in assay [5], in assay [6], in assay [7] and in assay [11]. The outcome in [13], in assay [18], in assay [15], in [17] and in assay [16] was inactive. Moreover, the Potency entry in assay [3], in [8], in assay [9], in assay [10], in assay [12] and in assay [14] was “inactive” each time. Besides, the Potency result in [19] was “inactive”.
Regarding `Cc1cc(N)no1`, the outcome in [1], in assay [2], in assay [4], in assay [5], in [6] and in assay [7] was inactive. Further, the outcome in [11], in [13], in assay [18], in assay [15], in [17] and in assay [16] was inactive. In addition, the Potency entry in assay [3], in assay [8], in [9], in assay [10], in assay [12] and in [14] was “inactive” each time. In assay [19], the Potency entry is “inactive”.
As for `CCCCCC(CC)OC(=O)CCCOc1ccc(Cl)cc1Cl` (configuration not stated), the result in assay [1], in assay [2], in assay [4], in [5], in [6] and in assay [7] was inactive. Also, the call in assay [11], in [20], in assay [13], in assay [18], in assay [15] and in assay [16] was inactive. The Potency entry in [3], in assay [8], in [10] and in assay [14] was “inactive” in each case. Moreover, the Potency in assay [9] is 4.35 µM (active).
